Data: PubChem BioAssay AID1159580 (chemical genetic matrix, 2015)
Values joined by “and” are separate entries in the source; they are usually repeats but may differ in a detail not shown here. Equal values may be shown once. About 2,000 (36%) of roughly 5,500 compounds were called active. About 18% were inconclusive and are not listed. No stated cut-off is given here; in the data, active means normalized growth mostly below about 0.91 (no sharp cut-off); inconclusive means no clear call, values can overlap the other calls; inactive means mostly above about 0.92. The list shows a part of the results.

Test: chemical genetic growth profiling, strain panel (AID 1159580);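 further: tested at 20 µM; growth read once vehicle control cultures reached saturation at 30 °C; 1 = growth at the plate median or of vehicle wells; lower values mean less growth of the strain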
Settings: S. cerevisiae deletion strains, growth OD

Measured: normalized growth

COC(=O)c1cc(=O)c(O)c2c(O)c(O)ccc2c1
inactive: locus YAL021C, strain ccr4, active compounds read low 1 | locus YAL026C, strain drs2, active compounds read low 0.968 | locus YAL030W, strain snc1, active compounds read low 0.991 | locus YBL061C, strain skt5, active compounds read low 0.988 | locus YBR009C, strain hhf1, active compounds read low 0.985 | locus YBR021W, strain FUR4, active compounds read low 1.07 | locus YBR023C, strain chs3, active compounds read low 0.995 | locus YBR171W, strain sec66, active compounds read low 0.976 | locus YBR229C, strain ROT2, active compounds read low 0.976 | locus YBR231C, strain swc5, active compounds read low 0.976 | locus YBR279W, strain paf1, active compounds read low 1 | locus YCL011C, strain gbp2, active compounds read low 1 | locus YCL016C, strain dcc1, active compounds read low 0.989 | locus YCL061C, strain MRC1, active compounds read low 0.987 | locus YCL069W, strain vba3, active compounds read low 1 | locus YCR088W, strain abp1, active compounds read low 0.997 | locus YDL005C, strain med2, active compounds read low 1.01 | locus YDL040C, strain nat1, active compounds read low 0.986 | locus YDR001C, strain nth1, active compounds read low 0.999 | locus YDR069C, strain doa4, active compounds read low 0.955 | locus YDR159W, strain sac3, active compounds read low 0.947 | locus YDR195W, strain ref2 0.934 | locus YDR297W, strain sur2, active compounds read low 0.987 | locus YDR334W, strain swr1, active compounds read low 0.983 | locus YDR335W, strain msn5, active compounds read low 0.994 | locus YDR388W, active compounds read low 0.954 | locus YDR392W, strain spt3, active compounds read low 0.99 | locus YEL003W, strain gim4, active compounds read low 0.996 | locus YEL037C, strain rad23, active compounds read low 0.997 | locus YEL061C, strain CIN8 (second series), active compounds read low 0.994 | locus YER015W, strain faa2, active compounds read low 0.985 | locus YER016W, strain bim1, active compounds read low 0.973 | locus YER110C, active compounds read low 0.988 | locus YER111C, strain swi4, active compounds read low 0.976 | locus YER155C, strain BEM2 (second series), active compounds read low 0.977 | locus YFR010W, strain ubp6, active compounds read low 0.958 | locus YGL167C, strain pmr1, active compounds read low 0.98 | locus YGL173C, strain kem1, active compounds read low 0.984 | locus YGL227W, strain vid30, active compounds read low 0.988 | locus YGL240W, strain doc1, active compounds read low 1.01 | locus YGL253W, strain hxk2, active compounds read low 0.998 | locus YGR252W, strain gcn5, active compounds read low 0.948 | locus YHR013C, strain ard1, active compounds read low 1.04 | locus YHR027C, strain rpn1, active compounds read low 0.991 | locus YHR094C, strain hxt1, active compounds read low 0.968 | locus YHR142W, strain chs7, active compounds read low 1.02 | locus YIR030C, strain dcg1, active compounds read low 0.932 | locus YJL092W, strain hpr5, active compounds read low 0.991 | locus YJL095W, strain BCK1 (second series), active compounds read low 0.99 | locus YJL115W, strain asf1, active compounds read low 0.99 | locus YJL129C, strain trk1, active compounds read low 0.997 | locus YJL134W, strain LCB3, active compounds read low 0.958 | locus YJL154C, strain vps35, active compounds read low 1.02 | locus YJL164C, strain tpk1, active compounds read low 0.995 | locus YJL166W, strain qcr8, active compounds read low 0.999 | locus YJL187C, strain SWE1, active compounds read low 0.992
active: locus YCL029C, strain bik1, active compounds read low 0.713 | locus YDL035C, strain GPR1, active compounds read low 0.512 | locus YDL074C, strain BRE1, active compounds read low 0.743 | locus YDL101C, strain DUN1, active compounds read low 0.778 | locus YDL185W, strain tfp1, active compounds read low 0.631 | locus YDL192W, strain arf1, active compounds read low 0.772 | locus YDR101C, strain arx1, active compounds read low 0.842 | locus YDR137W, strain rgp1, active compounds read low 0.821 | locus YDR150W, strain NUM1, active compounds read low 0.852 | locus YDR162C, strain NBP2, active compounds read low 0.275 | locus YDR318W, strain mcm21, active compounds read low 0.856 | locus YDR502C, strain sam2, active compounds read low 0.891 | locus YER155C, strain BEM2, active compounds read low 0.922 | locus YER167W, strain BCK2, active compounds read low 0.862 | locus YGL078C, strain dbp3, active compounds read low 0.732 | locus YGL086W, strain mad1, active compounds read low 0.71 | locus YGL248W, strain PDE1, active compounds read low 0.73 | locus YGR078C, strain PAC10, active compounds read low 0.713 | locus YGR135W, strain pre9, active compounds read low 0.795 | locus YGR229C, strain SMI1, active compounds read low 0.151 | locus YHR030C, strain SLT2, active compounds read low 0.604 and 0.636 | locus YHR079C, strain IRE1 (second series), active compounds read low 0.874 | locus YHR079C, strain IRE1, active compounds read low 0.81 | locus YHR129C, strain ARP1, active compounds read low 0.681 | locus YHR200W, strain rpn10, active compounds read low 0.878 | locus YIL066C, strain RNR3, active compounds read low 0.552 | locus YIL073C, strain SPO22, active compounds read low 0.416 | locus YIL125W, strain kgd1, active compounds read low 0.812 | locus YJL095W, strain BCK1, active compounds read low 0.59 and 0.624 | locus YJL168C, strain set2, active compounds read low 0.924 | locus YJL187C, strain SWE1 (second series), active compounds read low 0.627
